# The supplement of paper PMC10849652
# About 7,900 targets were measured; listed, in parts, are those with a hit and a random draw of the rest. About 0.6% of all pairs of compound and target were hits. Unmarked numbers belong to inactive results.
# Tests used:
# Experiment in all cases: log2 fold change, soluble protein after heating vs DMSO (PISA); higher = thermal stabilisation; K562 cells, 10 uM, 30 min; active = over 0.2 and 3.5 SD of the protein, either way, in both replicates (recomputed)
# [1] = compound: C1=CC=C(C=C1)[C@H](COC2=CC3=C(C=C2)NC(=O)N3)NC(=O)C4=CC=CN(C4=O)CC5=CC(=C(C=C5)F)F
# Method in brief: (§1)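 Quantification of soluble protein used TMTpro 16plex LC-MS/MS, with channel sums equalised. Samples were the supernatant after 21,000xg for 90 min of pooled aliquots from K562 cells (2×10^6 cells/mL) treated with 10 μM compound for 30 min, heated for 3 min over 48°C-58°C, and extracted in PBS with 0.5% NP-40 at 4°C. Values, from duplicates, describe thermal stability against control samples on a log2 fold-change scale.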
# [2] = compound: CC1=C(SC2=C1C(=N[C@H](C3=NN=C(N32)C)CC(=O)N)C4=CC=C(C=C4)Cl)C
# Method in brief: as §1
# [3] = compound: CC1=C2C(=CC=C1)N=C(N(C2=O)C3=CC=CC=C3C)CN4C=NC5=C(N=CN=C54)N
# Method in brief: as §1
# [4] = compound: Cc1sc2c(c1C)C(c1ccc(Cl)cc1)=N[C@@H](CC(=O)OC(C)(C)C)c1nnc(C)n1-2
# Method in brief: as §1
# [5] = compound: c1ccc([C@@H]2C[C@H]2NC2CCNCC2)cc1
# Method in brief: as §1
# UniProt P10620, sequence (P10620 whole entry, looked up): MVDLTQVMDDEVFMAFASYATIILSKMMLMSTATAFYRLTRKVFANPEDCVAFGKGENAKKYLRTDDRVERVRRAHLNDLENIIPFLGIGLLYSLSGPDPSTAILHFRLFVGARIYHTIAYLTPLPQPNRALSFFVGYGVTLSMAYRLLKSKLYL
# UniProt Q9BRT3, sequence (Q9BRT3 whole entry, looked up): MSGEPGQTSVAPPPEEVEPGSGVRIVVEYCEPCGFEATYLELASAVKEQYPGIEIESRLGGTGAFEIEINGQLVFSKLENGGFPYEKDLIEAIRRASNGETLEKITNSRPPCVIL
# UniProt Q14974, sequence (Q14974 whole entry, looked up): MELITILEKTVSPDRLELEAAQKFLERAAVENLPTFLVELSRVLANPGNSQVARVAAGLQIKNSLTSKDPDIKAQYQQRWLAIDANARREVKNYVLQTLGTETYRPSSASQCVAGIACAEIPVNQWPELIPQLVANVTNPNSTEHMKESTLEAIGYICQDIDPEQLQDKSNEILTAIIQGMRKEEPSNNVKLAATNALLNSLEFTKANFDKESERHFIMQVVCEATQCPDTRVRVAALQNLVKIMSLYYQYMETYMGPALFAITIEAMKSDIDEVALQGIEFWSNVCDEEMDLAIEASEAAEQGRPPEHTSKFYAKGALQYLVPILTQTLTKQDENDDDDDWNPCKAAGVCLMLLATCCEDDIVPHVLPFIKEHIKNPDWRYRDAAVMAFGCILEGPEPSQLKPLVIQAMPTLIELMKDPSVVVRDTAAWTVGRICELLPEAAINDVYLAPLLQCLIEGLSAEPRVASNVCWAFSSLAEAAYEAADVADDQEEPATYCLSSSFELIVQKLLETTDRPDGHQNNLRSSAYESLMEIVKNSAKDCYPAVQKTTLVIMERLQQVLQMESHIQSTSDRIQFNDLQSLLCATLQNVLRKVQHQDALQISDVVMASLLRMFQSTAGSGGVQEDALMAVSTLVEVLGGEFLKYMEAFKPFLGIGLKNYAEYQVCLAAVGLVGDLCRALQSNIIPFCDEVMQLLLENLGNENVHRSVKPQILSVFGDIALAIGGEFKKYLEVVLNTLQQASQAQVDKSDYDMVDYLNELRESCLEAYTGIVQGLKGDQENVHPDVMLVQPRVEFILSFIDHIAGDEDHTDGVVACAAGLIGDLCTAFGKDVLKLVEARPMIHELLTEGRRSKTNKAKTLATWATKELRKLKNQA
# UniProt P49137, sequence (P49137 whole entry, looked up): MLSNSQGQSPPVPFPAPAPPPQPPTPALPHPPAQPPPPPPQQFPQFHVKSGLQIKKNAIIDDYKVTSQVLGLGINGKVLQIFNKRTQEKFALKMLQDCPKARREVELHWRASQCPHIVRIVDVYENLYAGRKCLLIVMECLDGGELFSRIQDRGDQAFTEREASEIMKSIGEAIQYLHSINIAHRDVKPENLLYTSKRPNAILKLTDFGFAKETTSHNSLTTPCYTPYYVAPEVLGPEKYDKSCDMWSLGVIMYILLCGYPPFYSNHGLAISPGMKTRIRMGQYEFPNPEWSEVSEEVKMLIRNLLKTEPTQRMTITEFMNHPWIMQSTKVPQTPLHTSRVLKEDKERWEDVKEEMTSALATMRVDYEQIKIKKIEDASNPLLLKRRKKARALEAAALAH
# UniProt Q8IYU8, sequence (Q8IYU8 whole entry, looked up): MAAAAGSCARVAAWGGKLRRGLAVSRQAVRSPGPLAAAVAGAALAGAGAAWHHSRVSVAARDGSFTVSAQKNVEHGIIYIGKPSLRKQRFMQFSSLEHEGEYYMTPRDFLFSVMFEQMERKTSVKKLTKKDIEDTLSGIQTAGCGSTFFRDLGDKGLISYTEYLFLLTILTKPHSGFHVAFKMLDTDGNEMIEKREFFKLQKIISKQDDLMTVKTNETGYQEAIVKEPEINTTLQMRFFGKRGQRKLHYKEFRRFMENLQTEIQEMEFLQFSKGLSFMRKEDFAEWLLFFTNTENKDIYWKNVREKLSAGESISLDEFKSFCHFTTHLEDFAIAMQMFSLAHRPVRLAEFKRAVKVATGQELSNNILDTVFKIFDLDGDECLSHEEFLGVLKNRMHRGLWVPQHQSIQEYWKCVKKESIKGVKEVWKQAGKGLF
# UniProt Q92615, sequence (Q92615 whole entry, looked up): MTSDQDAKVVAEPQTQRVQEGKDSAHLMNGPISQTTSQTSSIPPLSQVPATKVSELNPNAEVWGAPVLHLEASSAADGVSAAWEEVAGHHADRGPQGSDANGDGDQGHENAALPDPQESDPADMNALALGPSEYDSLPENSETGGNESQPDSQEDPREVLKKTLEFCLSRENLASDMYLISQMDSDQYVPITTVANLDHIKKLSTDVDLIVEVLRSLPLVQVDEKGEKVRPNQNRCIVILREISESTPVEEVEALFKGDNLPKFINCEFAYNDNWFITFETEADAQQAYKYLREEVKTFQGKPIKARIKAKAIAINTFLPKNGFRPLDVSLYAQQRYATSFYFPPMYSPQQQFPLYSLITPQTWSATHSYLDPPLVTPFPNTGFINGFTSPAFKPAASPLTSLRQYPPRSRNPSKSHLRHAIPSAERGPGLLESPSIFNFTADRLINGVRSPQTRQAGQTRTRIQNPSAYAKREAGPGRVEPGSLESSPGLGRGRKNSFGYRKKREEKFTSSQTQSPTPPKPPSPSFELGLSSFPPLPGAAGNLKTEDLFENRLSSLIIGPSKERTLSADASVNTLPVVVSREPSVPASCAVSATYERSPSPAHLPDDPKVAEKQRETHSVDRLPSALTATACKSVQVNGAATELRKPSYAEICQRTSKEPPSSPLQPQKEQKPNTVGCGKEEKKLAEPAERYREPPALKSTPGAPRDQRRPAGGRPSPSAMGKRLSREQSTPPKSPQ
# UniProt Q9UIQ6, sequence (Q9UIQ6 whole entry, looked up): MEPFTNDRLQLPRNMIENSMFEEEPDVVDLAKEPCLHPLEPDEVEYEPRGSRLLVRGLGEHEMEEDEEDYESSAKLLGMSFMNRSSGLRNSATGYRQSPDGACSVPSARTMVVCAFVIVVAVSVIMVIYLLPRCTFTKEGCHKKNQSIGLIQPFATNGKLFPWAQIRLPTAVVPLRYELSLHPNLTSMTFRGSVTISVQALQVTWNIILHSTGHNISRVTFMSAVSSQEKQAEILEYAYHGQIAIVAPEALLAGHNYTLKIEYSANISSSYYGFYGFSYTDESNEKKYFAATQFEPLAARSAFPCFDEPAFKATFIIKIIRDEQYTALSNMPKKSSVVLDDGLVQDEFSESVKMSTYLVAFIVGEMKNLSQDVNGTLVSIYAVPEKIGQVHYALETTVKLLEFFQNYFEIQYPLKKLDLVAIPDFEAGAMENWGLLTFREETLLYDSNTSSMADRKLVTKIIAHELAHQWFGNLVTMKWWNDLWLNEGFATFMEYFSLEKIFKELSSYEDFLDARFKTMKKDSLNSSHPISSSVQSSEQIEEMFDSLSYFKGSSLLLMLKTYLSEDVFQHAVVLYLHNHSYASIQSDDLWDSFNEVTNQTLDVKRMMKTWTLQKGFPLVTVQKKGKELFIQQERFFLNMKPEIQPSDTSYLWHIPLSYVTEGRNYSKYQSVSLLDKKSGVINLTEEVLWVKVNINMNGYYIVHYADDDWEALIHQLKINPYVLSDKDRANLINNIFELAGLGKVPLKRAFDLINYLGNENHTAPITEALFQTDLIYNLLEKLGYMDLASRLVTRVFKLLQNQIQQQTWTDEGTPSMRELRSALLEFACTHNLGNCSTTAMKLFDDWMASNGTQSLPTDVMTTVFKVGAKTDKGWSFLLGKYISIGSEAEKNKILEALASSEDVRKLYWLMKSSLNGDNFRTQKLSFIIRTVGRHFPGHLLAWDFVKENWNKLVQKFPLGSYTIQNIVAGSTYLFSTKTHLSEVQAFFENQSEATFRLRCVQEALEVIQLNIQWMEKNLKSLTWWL
# UniProt Q96GA3, sequence (Q96GA3 whole entry, looked up): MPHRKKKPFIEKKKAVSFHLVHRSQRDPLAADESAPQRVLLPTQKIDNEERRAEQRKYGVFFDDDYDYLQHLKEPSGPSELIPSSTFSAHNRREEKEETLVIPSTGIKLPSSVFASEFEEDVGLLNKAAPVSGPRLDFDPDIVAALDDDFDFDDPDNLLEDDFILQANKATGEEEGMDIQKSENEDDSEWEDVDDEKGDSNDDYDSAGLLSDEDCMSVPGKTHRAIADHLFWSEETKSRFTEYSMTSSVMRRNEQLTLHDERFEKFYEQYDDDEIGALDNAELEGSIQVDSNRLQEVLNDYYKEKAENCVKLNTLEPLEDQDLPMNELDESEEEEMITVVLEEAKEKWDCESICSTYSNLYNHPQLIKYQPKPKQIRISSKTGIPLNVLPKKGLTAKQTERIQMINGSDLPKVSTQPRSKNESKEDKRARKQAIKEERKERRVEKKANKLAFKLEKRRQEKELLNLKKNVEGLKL
# UniProt Q8NHS3, sequence (Q8NHS3 whole entry, looked up): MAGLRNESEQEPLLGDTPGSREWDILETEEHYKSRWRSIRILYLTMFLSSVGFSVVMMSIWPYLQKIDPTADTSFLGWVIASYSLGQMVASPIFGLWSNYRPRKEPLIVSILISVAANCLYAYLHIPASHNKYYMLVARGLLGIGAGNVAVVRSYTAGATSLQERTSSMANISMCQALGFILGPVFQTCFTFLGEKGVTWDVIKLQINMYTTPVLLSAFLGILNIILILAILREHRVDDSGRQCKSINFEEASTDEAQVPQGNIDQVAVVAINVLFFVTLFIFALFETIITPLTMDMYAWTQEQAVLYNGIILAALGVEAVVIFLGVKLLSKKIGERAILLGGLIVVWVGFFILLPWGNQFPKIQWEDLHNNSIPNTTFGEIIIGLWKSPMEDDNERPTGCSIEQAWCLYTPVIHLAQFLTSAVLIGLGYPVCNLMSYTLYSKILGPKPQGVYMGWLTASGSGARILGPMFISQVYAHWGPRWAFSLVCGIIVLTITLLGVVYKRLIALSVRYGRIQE
# UniProt Q8WV07, sequence (Q8WV07 whole entry, looked up): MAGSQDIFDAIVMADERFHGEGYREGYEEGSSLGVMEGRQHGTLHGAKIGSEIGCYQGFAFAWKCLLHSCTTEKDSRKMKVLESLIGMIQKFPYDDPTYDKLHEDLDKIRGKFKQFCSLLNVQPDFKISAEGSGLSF
Target,log2 fold change [1],log2 fold change [2],log2 fold change [3],log2 fold change [4],log2 fold change [5]
KIF1B isoform 4 (UniProt O60333),-0.035,0.027,0.042,-0.025,-0.048
MICU1 isoform 3 (UniProt Q9BPX6),0.005,-0.033,-0.06,0.02,-0.036
IPO11 isoform 2 (UniProt Q9UI26),0.048,0.064,0.01,0.013,0.001
MFSD8 (UniProt Q8NHS3),-0.134,-0.033,0.074,-0.289,0.119
MAP3K4 isoform 2 (UniProt Q9Y6R4),-0.047,0.026,0.057,-0.034,0.018
LTV1 (UniProt Q96GA3),-0.02,-0.137,-0.033,0.17,0
LNPEP (UniProt Q9UIQ6),0.066,0.061,0.001,-0.016,0.046
LONP2 (UniProt Q86WA8),-0.036,0.009,0.02,0.009,-0.147
MAP2K2 (UniProt P36507),0.034,0.065,0.073,-0.027,-0.067
KXD1 (UniProt Q9BQD3),-0.178,0.079,0.042,-0.079,0.034
LUC7L (UniProt Q9NQ29),0.011,-0.015,-0.011,0,0.027
LAMP2 (UniProt P13473),0.022,-0.006,-0.041,-0.078,0.074
MCCC2 (UniProt Q9HCC0),0.029,0.038,-0.027,-0.022,0.026
MAPKAPK2 (UniProt P49137),-0.047,0.064,0.012,0.013,-0.056
MICU2 (UniProt Q8IYU8),0.013,-0.037,-0.123,-0.029,0.021
LARP4B (UniProt Q92615),-0.003,-0.013,0,0.081,-0.014
IMMT isoform 4 (UniProt Q16891),0.005,0.021,0.026,-0.025,-0.008
LTO1 (UniProt Q8WV07),0.054,-0.02,0.142,-0.062,0.03
LYN (UniProt P07948),0.035,0.038,0.013,0.028,-0.043
MAIP1 (UniProt Q8WWC4),0.012,0.075,0.028,-0.026,0.002
MGST1 (UniProt P10620),-0.061,0.032,-0.11,0.05,0.008
ILVBL (UniProt A1L0T0),-0.016,0.371 (active),0.075,-0.067,-0.127
MIEN1 (UniProt Q9BRT3),0.035,0.101,0.014,-0.097,0.019
KPNB1 (UniProt Q14974),-0.035,-0.018,-0.024,0.001,-0.021
